Reference: the supplement of paper PMC10127200
Structures can show the parent of a compound that is named as a salt.

Columns and labels:
Test in all cases: Euclidean distance of Cell Painting phenotypic profile (signed KS, 77 features) to DMSO centroid (dimensionless distance); 5 or 10 uM (library dependent); higher = stronger phenotypic change vs DMSO (phenoactivity)
Settings in all cases: 48 h
786-O = system: 786-O
In short: (§1)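 Stained cells were imaged confocally at 20X with 9 fields per well, after 48 h of exposure to library compounds at 10 or 5 uM (set by library; 0.1% DMSO final). The cells were five cancer lines and a healthy fibroblast line. From the images, Harmony extracted 77 features, each expressed as a signed Kolmogorov-Smirnov statistic relative to same-plate vehicle wells. Phenoactivity is measured as Euclidean distance to the median vehicle profile, using plate-position-corrected, correlation-weighted profiles averaged across replicates at the top dose.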

A549 = system: A549
In short: as §1

DU145 = system: DU145
In short: as §1

FB = system: FB
In short: as §1

HEPG2 = system: HEPG2
In short: as §1

OVCAR4 = system: OVCAR4
In short: as §1

SMILES	Euclidean distance (786-O)	Euclidean distance (A549)	Euclidean distance (DU145)	Euclidean distance (FB)	Euclidean distance (HEPG2)	Euclidean distance (OVCAR4)
CC(=O)O[C@@]12CO[C@@H]1C[C@H](O)[C@@]1(C)C(=O)[C@H](O)C3=C(C)[C@@H](OC(=O)[C@H](O)[C@@H](NC(=O)OC(C)(C)C)c4ccccc4)C[C@@](O)([C@@H](OC(=O)c4ccccc4)[C@H]21)C3(C)C [Docetaxel Trihydrate]	3.61	3.08	3.17	2.26	2.15	2.49
CN(C(=O)c1c(O)c2ccccc2n(C)c1=O)c1ccccc1 [Roquinimex]	0.929	0.796	1.13	1.32	0.76	0.974
CN(C)CCOC(=O)C(c1ccccc1)C1(O)CCCC1 (stereo unspecified) [Cyclopentolate Hydrochloride]	1.16	0.28	0.841	1.15	0.601	1.57
OCc1ccc(Cl)cc1Cl [2.4-dichlorobenzyl alcohol]	0.68	0.36	1.13	0.663	0.329	1.56
COc1ccccc1OCCNCC(O)COc1cccc2[nH]c3ccccc3c12 (stereo unspecified) [Carvedilol Phosphate]	2.5	2.28	1.98	1.66	2.55	1.81
Clc1ccc2c(N3CCN(CCCN4CCN(c5ccnc6cc(Cl)ccc56)CC4)CC3)ccnc2c1 [Piperaquine phosphate]	1.59	1.33	1.11	1.45	0.952	1.25
Oc1ccc(OC2CCCCO2)cc1 (stereo unspecified) [Deoxyarbutin]	1.11	0.699	1.16	1.24	1.02	1.45
CC1(C)CNc2cc(NC(=O)c3cccnc3NCc3ccncc3)ccc21 [Motesanib Diphosphate (AMG-706)]	1.29	1.76	1.48	1.96	1.27	1.37
NC1=N[C@@]2(c3cc(NC(=O)c4ccc(F)cn4)ccc3F)COC[C@H]2CS1	1.08	1.29	1.47	1.04	0.861	1.05
CCS(=O)(=O)Nc1ccc2c(c1)/C(=C(/Nc1ccc(CN3CCCCC3)cc1)c1ccccc1)C(=O)N2 [Hesperadin]	3.36	3.8	2.47	3.41	2.69	3.25
CCOc1ccn(-c2ccc(F)cc2)c(=O)c1C(=O)Nc1ccc(Oc2ccnc(N)c2Cl)c(F)c1	1.2	3.4	1.66	2.27	1.66	2.55
COc1ccc(COc2ccc(Cc3cnc(N)nc3N)cc2OC)cc1	0.708	1.1	0.739	1.13	2.08	0.792
Cn1cc(-c2ccc3nnc(C(F)(F)c4ccc5ncccc5c4)n3n2)cn1	0.466	2.03	0.962	1.2	0.706	1.08
C[S+]([O-])c1ccc(-c2nc(-c3ccc(F)cc3)c(-c3ccncc3)[nH]2)cc1 (stereo unspecified)	1.84	0.978	1.1	1.03	2.4	1.33
CCOc1cc2ncc(C#N)c(Nc3ccc(F)c(Cl)c3)c2cc1NC(=O)/C=C/CN(C)C [Pelitinib (EKB-569)]	2.29	3.19	4.45	4.45	2.63	2.82
C=C[C@](C)(O)CC[C@@H]1[C@@]2(C)CCCC(C)(C)[C@@H]2CC[C@@]1(C)O [Sclareol]	0.617	0.762	0.574	0.717	0.546	1.39
N=C1CCCN1Cc1[nH]c(=O)[nH]c(=O)c1Cl.O=c1[nH]c(=O)n([C@H]2C[C@H](O)[C@@H](CO)O2)cc1C(F)(F)F	3.51	3.48	3.37	1.25	3	3.04
CC[C@@H]1/C=C(\C)C[C@H](C)C[C@H](OC)[C@H]2O[C@@](O)(C(=O)C(=O)N3CCCC[C@H]3C(=O)O[C@H](/C(C)=C/[C@@H]3CC[C@@H](O)[C@H](OC)C3)[C@H](C)[C@@H](O)CC1=O)[C@H](C)C[C@@H]2OC [Ascomycin (FK520)]	1.06	1.18	1.28	1.43	0.58	0.799
C#C[C@]1(O)CC[C@H]2[C@@H]3CCC4=CC(=O)CC[C@@H]4[C@H]3C(=C)C[C@@]21CC [Etonogestrel]	0.851	0.713	0.98	1.21	0.628	1.03
O=C(c1ccc(F)cc1)N1CCC[C@H](c2nc(-c3ccc(F)cc3)no2)C1	1.35	0.726	0.856	1.17	0.656	0.832
Cc1c(C(=O)NN2CCCCC2)nn(-c2ccc(Cl)cc2Cl)c1-c1ccc(Cl)cc1 [Rimonabant]	1.92	1.17	1.04	0.895	0.664	1.22
Cc1c(-c2ccccc2)oc2c(C(=O)OCCN3CCCCC3)cccc2c1=O [Flavoxate HCl]	0.908	2.27	1.73	2.91	0.927	1.61
Cc1cccc(CN2CCN(C(c3ccccc3)c3ccc(Cl)cc3)CC2)c1 (stereo unspecified) [Meclizine 2HCl]	1.66	1.27	0.732	1.06	0.511	1.51

SMILES	Euclidean distance (786-O)	Euclidean distance (A549)	Euclidean distance (DU145)	Euclidean distance (FB)	Euclidean distance (HEPG2)	Euclidean distance (OVCAR4)
CC(C)n1nc(-c2cc3cc(O)ccc3[nH]2)c2c(N)ncnc21	4.59	3.23	2.64	4.3	3.12	4.61
CC(=O)Oc1cc2c(s1)CCN(C(C(=O)C1CC1)c1ccccc1F)C2 (stereo unspecified) [Prasugrel Hydrochloride]	0.877	0.726	0.888	0.495	0.448	0.803
CCN(CC)C(=O)[C@@]1(c2ccccc2)C[C@H]1CN [Levomilnacipran Hydrochloride]	0.986	0.786	1.17	1.23	0.649	0.997
O=C(O)C(Cc1c[nH]c2ccccc12)N1C(=O)c2ccccc2C1=O (stereo unspecified)	0.991	0.979	0.681	0.852	0.417	0.641
COc1ccc2c(Oc3ccc(NC(=O)c4c(C)n(CC(C)(C)O)n(-c5ccccc5)c4=O)nc3)ccnc2c1	1.16	1.01	1.02	3.08	0.897	0.976
COc1cc2c(cc1O)CC[C@@H]1[C@@H]2CC[C@]2(C)[C@@H](O)CC[C@@H]12 [2-Methoxyestradiol (2-MeOE2)]	2.47	2.67	2.66	2.05	2.07	2.42
c1coc(CNc2ncnc3[nH]cnc23)c1 [Kinetin]	1.36	1.02	0.682	1.33	0.627	1.72
CC1=NN(c2ccc(C)c(C)c2)C(=O)/C1=N\Nc1cccc(-c2cccc(C(=O)O)c2)c1O [Eltrombopag]	2.4	1.81	3.38	2.71	3.89	2.45
O=C(c1ccc(F)c(F)c1Nc1ccc(I)cc1F)N1CC(O)([C@@H]2CCCCN2)C1 [Cobimetinib (GDC-0973. RG7420)]	2.92	2.56	3.23	4.08	5.18	2.85
O=C1Nc2ccc(I)cc2/C1=C/c1cc(Br)c(O)c(Br)c1	1.58	0.975	0.984	1.02	0.668	1.3
c1ccc(-c2[nH]ncc2-c2ccnc3ccccc23)nc1	0.643	0.916	0.92	1.27	1.24	0.931
C#Cc1cccc(Nc2ncnc3cc(OCCOC)c(OCCO)cc23)c1	1.88	1.49	1.82	2.87	1.07	2.03
O=C1c2c(O)cccc2Cc2cccc(O)c21 [Dithranol]	2.26	0.754	1.2	2.24	0.979	2.04
CNS(=O)(=O)Cc1ccc2[nH]cc(CCN(C)C)c2c1 [Sumatriptan Succinate]	1.54	1.49	0.753	1.35	0.966	1.66
COc1ccc(C(=O)CC(=O)c2ccc(C(C)(C)C)cc2)cc1 [Avobenzone]	1.41	0.547	0.714	1.02	0.762	0.989
CN1C(=O)CC(c2ccccc2)C1=O (stereo unspecified) [Phensuximide]	0.788	1.12	1.01	0.827	0.849	0.954
COc1cc(Nc2ncc(F)c(Nc3ccc4c(n3)N(COP(=O)(O)O)C(=O)C(C)(C)O4)n2)cc(OC)c1OC [R788 (Fostamatinib) Disodium]	1.37	2.39	2.15	3.19	0.696	2.19
Cc1cccc(N(C)C(=S)Oc2ccc3ccccc3c2)c1 [Tolnaftate]	1.29	0.815	1.01	0.908	1.96	1.36
Nc1ncnc2c1c(-c1cnc3[nH]ccc3c1)nn2C1CCCC1	4.92	5.03	4.39	4.32	4.53	3.29
O=C(O)CCC(=O)c1ccc(-c2ccccc2)cc1 [Fenbufen]	0.582	1.6	0.988	0.916	0.887	1.11
CC(C(=O)O)c1ccc2c(c1)Cc1cccnc1O2 (stereo unspecified) [Pranoprofen]	1.12	0.714	1.29	1.04	0.599	0.996
Nc1ncnc2c1ncn2C1OC(COP(=O)(O)O)C(O)C1O (stereo unspecified) [Adenosine 5'-monophosphate monohydrate]	0.685	0.894	0.9	0.831	0.601	1.27
CO[C@@]1(NC(=O)Cc2cccs2)C(=O)N2C(C(=O)O)=C(COC(N)=O)CS[C@@H]21 [Cefoxitin]	0.82	0.39	0.617	0.482	0.307	1.03
